± gives the standard deviation of the averaged measurements.
The compounds below were run on Drosophila ezoana antennal basiconic sensillum ab6 (assay: odor-evoked OSN spike response (post minus pre-stimulus); higher = stronger neuronal excitation). Conditions: odor dilution: 10^-4.
Description: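 Single sensillum recordings from antennal basiconic sensilla of D. ezoana. A 500 ms pulse of odorant (10^-4 in mineral oil or DMSO) was delivered; the response is the change in action potential frequency between the 1 s pre- and post-stimulus windows (spikes/s).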

| Compound | odor-evoked OSN spike response [spikes/s] |
| --- | --- |
| CCOC(=O)CC(C)O (stereo not given) [Ethyl-3-hydroxybutyrate] | 93.1 ± 33 |
| CC(=O)CCC=C(C)C [6-methyl-5-hepten-2-one] | 58.1 ± 30 |
| Oc1ccccc1 [phenol] | 73 ± 38 |
| CCCCCCO [1-hexanol] | 77.5 ± 29 |
| CCOC(C)=O [Ethyl acetate] | 55.2 ± 25 |
| C/C=C/C(=O)OCC [Ethyl crotonate] | 71.1 ± 37 |
| CCCCCCCC(C)=O [2-nonanone] | 54.7 ± 22 |
| OCCc1ccccc1 [2-phenylethanol] | 53 ± 31 |
| CCOC(=O)C(C)O (stereo not given) [Ethyl lactate] | 58 ± 18 |
| CC(=O)C(C)O (stereo not given) [acetoin] | 69.8 ± 40 |
| CCCCC(C)O (stereo not given) [2-hexanol] | 67.3 ± 33 |
| C=CC(O)CCCCC (stereo not given) [1-octen-3-ol] | 143 ± 47 |
| COC(=O)c1ccccc1O [Methyl salicylate] | 58.3 ± 32 |
| CCCCCOC(C)=O [pentyl acetate] | 67.9 ± 20 |
| COc1ccccc1O [guaiacol] | 123 ± 36 |
| CCCC(=O)OCC [ethyl butanoate] | 52.1 ± 29 |
| CCCCCC(=O)OCC [ethyl hexanoate] | 52.2 ± 20 |
| CCCCCCCC(C)O (stereo not given) [2-nonanol] | 55.7 ± 33 |
| CCOC(=O)c1ccccc1 [ethyl benzoate] | 66.1 ± 26 |
| CCCCCC(C)=O [2-heptanone] | 60.9 ± 21 |

— the supplement of paper PMC10477191
